The sequences below were run against SMC2 (assay: pooled miR-30 sensor sort-seq; sequence = guide strand). Details: shRNA.
Note: reference of the scale not given here.

| Sequence | sensor-assay potency score (higher = more potent) |
| --- | --- |
| TTCTGGTTTATATTCAACCAAG | -1.67 |
| TTGCATTGTTGAACATACCTTC | 0.529 |
| TTGTTTATTCTTTAATTCCTGT | -0.411 |
| TTTTTGTATTCATACATCCTGG | -0.581 |
| TTCTATTCCAGTTCTTCTCTGG | 0.3 |
| TTTGATTCTCAGTTCATCCTGA | 0.766 |
| TAATTCTTCTTGTTGCTTGTGA | 0.551 |
| TACTTTGGTATCTTCAGCCAGC | -0.418 |
| TTGAGTTCTTGAAACTTGGTTA | 0.137 |
| TTCTAGAGCTTCTTGATCCTTC | 0.175 |
| TTCATTTACAGCTTCAAGCTGT | 0.444 |
| TCTACCACCAATAACCACCTGC | 0.664 |

What follows are sequences tested against SMC5 in the same assay as above. Details: shRNA.

| Sequence | sensor-assay potency score (higher = more potent) |
| --- | --- |
| TATAAATCTGTTTTAATCGGGT | -0.0428 |
| TAAATCTAAATGTCGCTTCCGT | 0.849 |
| TTGATCTAGTTCAACTTTCTTT | -0.0143 |
| TTATCTTTCATATTGATCGTGA | 0.464 |
| TTCATTGTCTTTGTGCTCCAGA | 0.694 |
| TTTCCTTTCTATAACATCTTGC | 0.304 |
| TTCTCTTTTTGTATATTCCTGA | -0.0732 |
| TTCTATAACATCTTGCTTCTGT | 0.581 |

Source: the OligoGym collection
